Data taken from the supplement of paper PMC11732987, “Enantioselective OTUD7B fragment discovery through chemoproteomics screening and high-throughput optimisation” (Communications Chemistry, 2025).

Legend:
Test in all cases: log2 ratio of Biotin-Ahx-Ub-VS probe labelling (fragment/DMSO); higher = less target engagement (more negative = stronger competition), active = hit call of the paper (q ≤ 0.05, log2 ratio ≤ -1)
Conditions in all cases: compound concentration: 200 uM; treatment time: 3 h
USP9X = USP9X (UniProt Q93008)
Sequence of USP9X (Q93008 whole entry, the tested form may be a part): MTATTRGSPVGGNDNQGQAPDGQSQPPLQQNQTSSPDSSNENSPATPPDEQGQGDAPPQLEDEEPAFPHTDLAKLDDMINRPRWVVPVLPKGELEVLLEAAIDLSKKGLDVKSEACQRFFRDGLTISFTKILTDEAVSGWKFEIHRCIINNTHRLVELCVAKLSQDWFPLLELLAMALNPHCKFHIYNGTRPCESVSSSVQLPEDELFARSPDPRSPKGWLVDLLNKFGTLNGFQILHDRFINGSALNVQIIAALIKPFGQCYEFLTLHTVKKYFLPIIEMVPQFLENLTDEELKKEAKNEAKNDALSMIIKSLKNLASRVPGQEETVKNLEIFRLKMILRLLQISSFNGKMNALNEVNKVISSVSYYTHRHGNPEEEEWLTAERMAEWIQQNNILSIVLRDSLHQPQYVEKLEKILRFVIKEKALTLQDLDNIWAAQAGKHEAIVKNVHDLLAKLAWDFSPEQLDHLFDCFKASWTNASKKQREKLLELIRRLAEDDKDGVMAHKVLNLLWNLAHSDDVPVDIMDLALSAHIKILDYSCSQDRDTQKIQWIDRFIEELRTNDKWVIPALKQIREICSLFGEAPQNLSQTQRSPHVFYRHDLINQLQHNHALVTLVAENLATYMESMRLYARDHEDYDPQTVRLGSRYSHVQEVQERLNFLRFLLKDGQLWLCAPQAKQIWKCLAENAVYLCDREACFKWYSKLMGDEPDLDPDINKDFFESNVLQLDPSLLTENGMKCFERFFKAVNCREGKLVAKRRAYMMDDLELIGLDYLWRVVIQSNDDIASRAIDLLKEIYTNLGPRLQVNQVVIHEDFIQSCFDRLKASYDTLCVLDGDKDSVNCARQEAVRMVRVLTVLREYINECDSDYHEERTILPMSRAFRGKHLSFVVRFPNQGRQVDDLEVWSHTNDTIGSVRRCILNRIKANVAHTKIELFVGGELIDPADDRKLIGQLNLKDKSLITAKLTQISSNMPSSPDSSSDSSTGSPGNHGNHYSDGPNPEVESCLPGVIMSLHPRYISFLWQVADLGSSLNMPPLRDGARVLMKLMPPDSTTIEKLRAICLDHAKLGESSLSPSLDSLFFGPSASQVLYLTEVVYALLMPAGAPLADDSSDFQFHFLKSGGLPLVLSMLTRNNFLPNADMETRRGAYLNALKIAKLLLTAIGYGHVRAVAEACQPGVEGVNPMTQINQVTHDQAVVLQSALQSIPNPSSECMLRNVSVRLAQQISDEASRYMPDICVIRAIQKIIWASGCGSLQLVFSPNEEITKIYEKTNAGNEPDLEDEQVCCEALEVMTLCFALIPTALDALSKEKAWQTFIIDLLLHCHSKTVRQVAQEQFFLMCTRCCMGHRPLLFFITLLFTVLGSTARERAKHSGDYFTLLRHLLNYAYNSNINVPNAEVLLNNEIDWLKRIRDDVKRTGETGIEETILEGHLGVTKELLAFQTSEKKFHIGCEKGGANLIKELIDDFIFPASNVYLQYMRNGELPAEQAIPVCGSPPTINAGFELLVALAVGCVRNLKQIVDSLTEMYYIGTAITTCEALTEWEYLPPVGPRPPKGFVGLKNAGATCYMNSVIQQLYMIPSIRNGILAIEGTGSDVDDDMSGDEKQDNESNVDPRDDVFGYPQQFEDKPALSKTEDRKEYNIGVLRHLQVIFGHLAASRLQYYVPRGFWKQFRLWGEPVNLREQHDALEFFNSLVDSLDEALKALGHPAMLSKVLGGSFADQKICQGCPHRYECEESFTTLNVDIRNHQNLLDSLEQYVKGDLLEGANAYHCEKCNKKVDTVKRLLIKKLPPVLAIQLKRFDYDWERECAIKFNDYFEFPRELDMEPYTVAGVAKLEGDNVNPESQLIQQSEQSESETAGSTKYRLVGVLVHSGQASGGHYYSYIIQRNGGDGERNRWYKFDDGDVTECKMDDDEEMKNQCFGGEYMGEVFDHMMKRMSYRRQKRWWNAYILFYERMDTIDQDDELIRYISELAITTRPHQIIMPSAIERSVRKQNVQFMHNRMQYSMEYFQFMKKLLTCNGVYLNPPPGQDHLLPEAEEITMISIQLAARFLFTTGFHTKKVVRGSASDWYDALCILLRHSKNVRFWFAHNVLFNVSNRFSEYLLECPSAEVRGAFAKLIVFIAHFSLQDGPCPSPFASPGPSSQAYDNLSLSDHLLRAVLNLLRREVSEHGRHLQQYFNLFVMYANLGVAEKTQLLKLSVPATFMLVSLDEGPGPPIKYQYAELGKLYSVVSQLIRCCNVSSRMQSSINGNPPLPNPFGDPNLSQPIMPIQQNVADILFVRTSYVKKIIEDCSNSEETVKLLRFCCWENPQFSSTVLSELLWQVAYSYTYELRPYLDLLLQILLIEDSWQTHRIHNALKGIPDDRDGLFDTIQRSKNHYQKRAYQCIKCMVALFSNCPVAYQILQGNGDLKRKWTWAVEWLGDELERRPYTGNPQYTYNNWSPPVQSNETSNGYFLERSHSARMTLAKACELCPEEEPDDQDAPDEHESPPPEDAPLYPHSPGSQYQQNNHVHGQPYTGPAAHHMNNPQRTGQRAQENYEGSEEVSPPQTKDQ
In short: (§1)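 HEK293T lysate in Tris/CHAPS/IGEPAL buffer with protease inhibitors (495 µg per sample) was given fragment at 200 µM or vehicle for 3 h, in triplicate. It then received Biotin-Ahx-Ub-VS at 0.5 µM final for 1 h. Labelled DUBs were NeutrAvidin-enriched, digested with LysC and trypsin, and run by diaPASEF LC-MS/MS. Values are average log2 fragment/vehicle ratios by unpaired t-test on global-median-normalised Spectronaut quantities of proteins with ≥2 unique peptides.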

UniProt O00487 = biological target: UniProt O00487
In short: as §1

UniProt O00507 = biological target: UniProt O00507
Sequence of UniProt O00507 (O00507 whole entry): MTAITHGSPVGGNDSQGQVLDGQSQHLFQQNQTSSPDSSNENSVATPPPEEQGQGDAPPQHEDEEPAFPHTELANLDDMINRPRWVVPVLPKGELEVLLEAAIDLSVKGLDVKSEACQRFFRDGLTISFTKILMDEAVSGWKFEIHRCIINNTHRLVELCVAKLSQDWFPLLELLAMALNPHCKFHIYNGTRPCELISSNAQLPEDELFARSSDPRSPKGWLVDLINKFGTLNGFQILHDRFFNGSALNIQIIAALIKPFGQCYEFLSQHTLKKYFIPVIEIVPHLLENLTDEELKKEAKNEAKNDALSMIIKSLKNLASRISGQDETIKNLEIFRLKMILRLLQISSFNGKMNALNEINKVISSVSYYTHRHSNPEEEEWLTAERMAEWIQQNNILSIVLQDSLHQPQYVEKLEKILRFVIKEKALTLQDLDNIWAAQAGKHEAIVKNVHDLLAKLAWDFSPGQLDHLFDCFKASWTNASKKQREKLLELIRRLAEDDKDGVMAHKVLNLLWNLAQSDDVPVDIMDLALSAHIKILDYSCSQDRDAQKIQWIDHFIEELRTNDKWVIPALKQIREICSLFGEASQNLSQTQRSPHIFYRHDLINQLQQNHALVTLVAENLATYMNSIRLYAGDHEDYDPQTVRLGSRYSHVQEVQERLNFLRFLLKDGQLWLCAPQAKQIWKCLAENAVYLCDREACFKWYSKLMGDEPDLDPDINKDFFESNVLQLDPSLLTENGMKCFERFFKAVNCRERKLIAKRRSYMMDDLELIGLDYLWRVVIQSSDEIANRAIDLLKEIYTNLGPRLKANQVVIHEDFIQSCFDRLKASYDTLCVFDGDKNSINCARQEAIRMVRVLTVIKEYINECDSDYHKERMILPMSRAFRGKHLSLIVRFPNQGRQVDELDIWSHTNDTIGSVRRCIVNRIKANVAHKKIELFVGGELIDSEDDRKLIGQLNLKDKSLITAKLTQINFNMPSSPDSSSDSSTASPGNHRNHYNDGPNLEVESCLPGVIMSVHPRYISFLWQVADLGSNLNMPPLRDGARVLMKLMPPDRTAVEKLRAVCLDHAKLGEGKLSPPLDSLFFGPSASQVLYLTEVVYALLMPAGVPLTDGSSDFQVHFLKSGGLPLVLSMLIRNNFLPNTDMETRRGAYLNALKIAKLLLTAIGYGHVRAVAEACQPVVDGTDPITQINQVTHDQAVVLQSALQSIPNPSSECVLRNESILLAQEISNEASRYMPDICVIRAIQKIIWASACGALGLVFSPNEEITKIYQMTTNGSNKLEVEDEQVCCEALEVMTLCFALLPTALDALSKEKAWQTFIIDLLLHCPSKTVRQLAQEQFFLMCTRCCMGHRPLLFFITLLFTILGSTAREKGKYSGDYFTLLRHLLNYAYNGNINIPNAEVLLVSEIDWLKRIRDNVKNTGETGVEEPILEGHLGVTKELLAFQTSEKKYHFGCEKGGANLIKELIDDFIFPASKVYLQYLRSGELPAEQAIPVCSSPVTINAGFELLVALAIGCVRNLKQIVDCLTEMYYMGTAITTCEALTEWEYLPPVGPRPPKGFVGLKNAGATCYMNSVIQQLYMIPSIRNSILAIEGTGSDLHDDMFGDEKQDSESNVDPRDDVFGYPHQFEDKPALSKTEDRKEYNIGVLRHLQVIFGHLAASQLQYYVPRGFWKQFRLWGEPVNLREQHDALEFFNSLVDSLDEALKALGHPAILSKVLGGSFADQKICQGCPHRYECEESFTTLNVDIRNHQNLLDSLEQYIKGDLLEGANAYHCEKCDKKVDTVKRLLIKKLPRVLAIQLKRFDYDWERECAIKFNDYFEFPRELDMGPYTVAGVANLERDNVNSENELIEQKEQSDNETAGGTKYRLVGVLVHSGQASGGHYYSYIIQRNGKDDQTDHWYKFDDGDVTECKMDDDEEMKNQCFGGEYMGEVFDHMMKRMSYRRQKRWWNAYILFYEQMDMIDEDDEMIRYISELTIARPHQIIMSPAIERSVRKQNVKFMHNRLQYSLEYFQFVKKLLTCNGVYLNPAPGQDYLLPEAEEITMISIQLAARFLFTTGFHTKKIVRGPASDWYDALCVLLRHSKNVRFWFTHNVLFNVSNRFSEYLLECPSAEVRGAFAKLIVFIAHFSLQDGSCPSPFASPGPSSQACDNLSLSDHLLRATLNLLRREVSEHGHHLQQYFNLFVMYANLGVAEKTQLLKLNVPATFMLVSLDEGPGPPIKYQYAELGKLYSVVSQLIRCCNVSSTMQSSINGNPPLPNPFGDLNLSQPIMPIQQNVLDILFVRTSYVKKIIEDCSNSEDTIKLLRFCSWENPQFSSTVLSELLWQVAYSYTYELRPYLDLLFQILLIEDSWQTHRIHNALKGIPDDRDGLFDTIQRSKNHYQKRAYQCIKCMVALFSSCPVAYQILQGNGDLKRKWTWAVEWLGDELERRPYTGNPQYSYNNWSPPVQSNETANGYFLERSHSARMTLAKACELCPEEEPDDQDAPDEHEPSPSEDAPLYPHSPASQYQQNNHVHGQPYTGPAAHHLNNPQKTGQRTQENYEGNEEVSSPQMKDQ
In short: as §1

UniProt P51784 = biological target: UniProt P51784
In short: as §1

UniProt Q5T2D3 = biological target: T1, UniProt Q5T2D3
T1 sequence (whole entry): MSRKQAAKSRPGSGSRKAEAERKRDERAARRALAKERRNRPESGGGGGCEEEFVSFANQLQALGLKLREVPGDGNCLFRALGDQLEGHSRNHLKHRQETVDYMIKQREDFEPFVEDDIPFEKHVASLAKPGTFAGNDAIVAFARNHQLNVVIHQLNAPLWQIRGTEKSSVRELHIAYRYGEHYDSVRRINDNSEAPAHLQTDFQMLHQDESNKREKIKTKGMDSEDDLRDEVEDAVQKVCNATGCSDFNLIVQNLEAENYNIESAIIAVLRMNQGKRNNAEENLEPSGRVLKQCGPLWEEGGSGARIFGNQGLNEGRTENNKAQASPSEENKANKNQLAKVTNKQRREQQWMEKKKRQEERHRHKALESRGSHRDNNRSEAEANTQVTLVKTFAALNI
In short: as §1

UniProt Q8TE49 = biological target: T2, UniProt Q8TE49
T2 sequence (whole entry): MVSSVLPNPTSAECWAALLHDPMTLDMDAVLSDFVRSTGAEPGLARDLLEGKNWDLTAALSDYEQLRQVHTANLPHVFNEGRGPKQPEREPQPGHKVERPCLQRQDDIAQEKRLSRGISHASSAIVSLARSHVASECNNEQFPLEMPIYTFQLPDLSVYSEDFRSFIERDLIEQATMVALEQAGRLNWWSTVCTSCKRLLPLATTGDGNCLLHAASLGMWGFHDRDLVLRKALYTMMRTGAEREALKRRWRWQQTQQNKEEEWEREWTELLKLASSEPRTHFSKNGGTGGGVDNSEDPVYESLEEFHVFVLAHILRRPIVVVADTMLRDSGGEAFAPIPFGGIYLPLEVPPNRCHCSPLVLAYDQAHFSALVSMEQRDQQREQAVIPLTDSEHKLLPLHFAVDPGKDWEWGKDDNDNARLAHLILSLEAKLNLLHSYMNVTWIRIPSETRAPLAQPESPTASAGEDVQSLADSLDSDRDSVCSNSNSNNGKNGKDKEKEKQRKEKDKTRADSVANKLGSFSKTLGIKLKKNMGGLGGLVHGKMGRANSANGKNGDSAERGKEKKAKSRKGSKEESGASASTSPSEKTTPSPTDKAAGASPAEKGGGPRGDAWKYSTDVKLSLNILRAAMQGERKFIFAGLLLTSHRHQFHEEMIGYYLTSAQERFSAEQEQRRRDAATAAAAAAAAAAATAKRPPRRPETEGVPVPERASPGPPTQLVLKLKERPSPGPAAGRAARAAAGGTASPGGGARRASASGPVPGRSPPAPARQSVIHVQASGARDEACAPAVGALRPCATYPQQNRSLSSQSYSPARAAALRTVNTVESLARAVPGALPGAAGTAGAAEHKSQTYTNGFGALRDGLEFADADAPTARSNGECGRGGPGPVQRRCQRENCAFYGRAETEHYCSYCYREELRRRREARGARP
In short: as §1

UniProt Q9P2H5 = biological target: T3, UniProt Q9P2H5
T3 sequence (whole entry): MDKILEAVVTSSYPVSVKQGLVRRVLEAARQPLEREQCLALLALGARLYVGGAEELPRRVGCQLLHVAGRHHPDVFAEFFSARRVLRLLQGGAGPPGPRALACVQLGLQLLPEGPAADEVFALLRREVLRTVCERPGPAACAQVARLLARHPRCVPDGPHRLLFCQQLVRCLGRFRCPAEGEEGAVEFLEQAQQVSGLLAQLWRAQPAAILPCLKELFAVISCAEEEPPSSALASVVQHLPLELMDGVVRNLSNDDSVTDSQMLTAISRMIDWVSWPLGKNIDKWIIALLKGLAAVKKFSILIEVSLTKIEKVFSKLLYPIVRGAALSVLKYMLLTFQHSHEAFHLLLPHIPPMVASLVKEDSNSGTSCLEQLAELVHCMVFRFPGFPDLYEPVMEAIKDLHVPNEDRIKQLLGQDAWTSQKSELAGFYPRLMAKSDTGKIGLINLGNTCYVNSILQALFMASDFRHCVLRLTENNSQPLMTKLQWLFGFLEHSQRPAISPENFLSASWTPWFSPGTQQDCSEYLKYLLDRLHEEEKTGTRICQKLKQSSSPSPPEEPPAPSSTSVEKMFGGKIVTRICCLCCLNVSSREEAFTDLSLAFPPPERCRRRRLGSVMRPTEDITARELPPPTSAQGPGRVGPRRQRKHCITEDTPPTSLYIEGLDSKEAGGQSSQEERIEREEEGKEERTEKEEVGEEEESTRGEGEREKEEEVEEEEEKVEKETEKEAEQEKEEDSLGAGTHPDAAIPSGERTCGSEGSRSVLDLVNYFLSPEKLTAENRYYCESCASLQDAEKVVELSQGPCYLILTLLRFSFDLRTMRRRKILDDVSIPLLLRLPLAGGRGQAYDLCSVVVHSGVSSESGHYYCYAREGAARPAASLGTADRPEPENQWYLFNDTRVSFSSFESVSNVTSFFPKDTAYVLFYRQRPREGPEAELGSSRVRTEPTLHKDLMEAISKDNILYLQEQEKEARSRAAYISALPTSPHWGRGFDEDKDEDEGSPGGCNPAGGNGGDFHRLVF
In short: as §1

UniProt Q9UGI0 = biological target: T4, UniProt Q9UGI0
T4 sequence (whole entry): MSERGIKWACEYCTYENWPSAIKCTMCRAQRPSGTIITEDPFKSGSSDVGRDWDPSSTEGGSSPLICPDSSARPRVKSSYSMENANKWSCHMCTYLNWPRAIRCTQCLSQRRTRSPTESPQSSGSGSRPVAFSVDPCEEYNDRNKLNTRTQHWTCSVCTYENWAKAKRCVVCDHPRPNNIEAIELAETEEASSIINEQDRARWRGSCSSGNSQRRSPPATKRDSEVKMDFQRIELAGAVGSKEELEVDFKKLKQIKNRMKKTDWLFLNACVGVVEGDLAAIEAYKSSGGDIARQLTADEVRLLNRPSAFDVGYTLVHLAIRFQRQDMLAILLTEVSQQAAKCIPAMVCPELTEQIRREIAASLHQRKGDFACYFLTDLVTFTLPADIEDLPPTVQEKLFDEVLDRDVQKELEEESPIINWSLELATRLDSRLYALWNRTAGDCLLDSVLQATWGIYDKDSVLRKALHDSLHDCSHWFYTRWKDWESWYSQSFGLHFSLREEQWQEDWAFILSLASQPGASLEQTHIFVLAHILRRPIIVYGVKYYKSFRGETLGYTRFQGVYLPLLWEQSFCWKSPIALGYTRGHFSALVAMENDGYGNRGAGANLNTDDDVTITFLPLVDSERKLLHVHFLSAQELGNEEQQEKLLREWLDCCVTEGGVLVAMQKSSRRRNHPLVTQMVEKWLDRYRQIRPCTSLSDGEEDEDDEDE
In short: as §1

YOD1 = biological target: T5, YOD1 (UniProt Q5VVQ6)
T5 sequence (whole entry): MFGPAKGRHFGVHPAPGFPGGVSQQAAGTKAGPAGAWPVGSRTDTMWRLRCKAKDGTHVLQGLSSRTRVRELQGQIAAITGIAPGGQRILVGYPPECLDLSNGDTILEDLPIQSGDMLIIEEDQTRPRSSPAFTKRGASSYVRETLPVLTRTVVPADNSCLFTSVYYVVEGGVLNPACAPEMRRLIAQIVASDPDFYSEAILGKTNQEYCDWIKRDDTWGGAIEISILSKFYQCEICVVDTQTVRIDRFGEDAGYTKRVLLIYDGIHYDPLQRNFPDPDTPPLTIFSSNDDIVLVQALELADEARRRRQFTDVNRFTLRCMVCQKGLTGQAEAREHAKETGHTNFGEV
In short: as §1

Measured: log2 ratio of Biotin-Ahx-Ub-VS probe labelling

Cl.O=C(CCl)N[C@H]1C[C@@H](n2cccn2)C1
inactive: USP9X -0.0582 | UniProt O00487 0.0109 | UniProt O00507 -0.599 | UniProt P51784 0.0814 | UniProt Q5T2D3 0.0298 | UniProt Q8TE49 -0.369 | UniProt Q9P2H5 0.122 | UniProt Q9UGI0 -0.284 | YOD1 -0.324
